Data reported in PubChem BioAssay (Tox21).
Records with an inconclusive call do not appear. Active and inactive are the calls of the source. Unless noted, calls come from the whole dose curve; as a rule, active = well fitted curve in the direction sought with a large enough effect in the repeat runs; inconclusive = weak or mixed curves; inactive = no such curve, though single readings can be large; an effect the other way counts as inactive or inconclusive.

Legend:
[1] = qHTS assay to identify small molecule agonists of the androgen receptor (AR) signaling pathway in the presence of an antagonist - cell viability counter screen (AID 1259379); note: nearly all actives have a fitted effect of over 25% in size; note: potency is the fitted concentration of half-maximal effect
In short: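 Cytotoxicity counter-screen run in the same wells as the nilutamide-challenged (3.0 µM final) AR agonist assay in MDA-kb2 cells. Compounds tested at 15 concentrations for 16 h, 37 °C without CO2; CellTiter-Fluor fluorescence read.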

[2] = qHTS assay to identify small molecule agonists of the estrogen receptor beta (ER-beta) signaling pathway - cell viability counter screen (AID 1259380); note: nearly all actives have a fitted effect of over 30% in size; note: potency is the fitted concentration of half-maximal effect
In short: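 Cell viability counter screen: CellTiter-Glo luminescence (30 min, room temperature) measured in the same wells as the beta-lactamase readout, after 16 hr compound exposure at 37C of ER-beta-bla HEK293T cells in 2% charcoal-stripped FBS medium.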

[3] = molecular target: Androgen receptor (Homo sapiens) (UniProt P10275); experiment: qHTS assay to identify small molecule agonists of the androgen receptor (AR) signaling pathway in the presence of an antagonist (AID 1259381; calls by dose curve; note: % is set by controls: 0 for no effect and ±100 for the full control effect; nearly all actives have a fitted effect of over 15% in size)
Chain of Androgen receptor (Homo sapiens) (P10275 whole entry, looked up): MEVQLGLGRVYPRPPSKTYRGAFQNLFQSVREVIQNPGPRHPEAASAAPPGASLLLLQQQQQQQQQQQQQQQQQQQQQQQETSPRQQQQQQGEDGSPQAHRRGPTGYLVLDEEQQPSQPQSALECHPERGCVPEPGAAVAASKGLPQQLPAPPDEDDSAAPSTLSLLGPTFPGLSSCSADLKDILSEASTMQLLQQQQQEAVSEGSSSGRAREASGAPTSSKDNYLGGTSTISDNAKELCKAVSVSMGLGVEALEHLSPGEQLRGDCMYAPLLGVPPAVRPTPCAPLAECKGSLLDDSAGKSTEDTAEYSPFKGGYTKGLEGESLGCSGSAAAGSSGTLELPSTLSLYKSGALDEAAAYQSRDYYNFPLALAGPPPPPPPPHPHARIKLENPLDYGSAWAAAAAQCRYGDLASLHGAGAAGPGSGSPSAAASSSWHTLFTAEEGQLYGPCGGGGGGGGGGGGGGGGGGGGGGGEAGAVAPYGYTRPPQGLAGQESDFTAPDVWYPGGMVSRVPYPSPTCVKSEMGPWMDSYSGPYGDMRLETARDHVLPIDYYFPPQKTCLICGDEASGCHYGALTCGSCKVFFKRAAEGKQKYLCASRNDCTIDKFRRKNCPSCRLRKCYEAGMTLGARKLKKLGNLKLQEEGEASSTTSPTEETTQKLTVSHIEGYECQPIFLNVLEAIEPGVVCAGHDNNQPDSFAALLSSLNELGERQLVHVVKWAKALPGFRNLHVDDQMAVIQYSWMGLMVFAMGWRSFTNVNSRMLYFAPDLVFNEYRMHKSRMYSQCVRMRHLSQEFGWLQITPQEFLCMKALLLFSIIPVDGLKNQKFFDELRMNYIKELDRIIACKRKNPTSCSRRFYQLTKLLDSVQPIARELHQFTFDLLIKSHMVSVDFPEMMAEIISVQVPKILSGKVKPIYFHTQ
In short: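 Agonist-mode confirmation run against 3.0 uM final nilutamide: compounds titrated at 15 concentrations onto MDA-kb2 MMTV-luciferase reporter cells. Luminescence measured with ONE-Glo following 16 hr incubation, 37C, 0% CO2.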

[4] = qHTS assay to identify small molecule antagonists of the estrogen receptor beta (ER-beta) signaling pathway - cell viability counter screen (AID 1259382); note: nearly all actives have a fitted effect of over 55% in size; note: potency is the fitted concentration of half-maximal effect
In short: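 Cytotoxicity was measured in the same wells by CellTiter-Glo luminescence after 30 min at room temperature. Cells were ER-beta-bla HEK293T in charcoal-stripped serum, given compound together with 1 nM E2 and incubated 16 h at 37C.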

[5] = molecular target: Estrogen receptor (Homo sapiens) (UniProt P03372); experiment: qHTS assay to identify small molecule agonists of the estrogen receptor alpha (ER-alpha) signaling pathway in the presence of an antagonist (AID 1259383; calls by dose curve; note: top concentration of the series differs between compounds; % is set by controls: 0 for no effect and ±100 for the full control effect; nearly all actives have a fitted effect of over 15% in size)
Chain of Estrogen receptor (Homo sapiens) (P03372 whole entry, looked up): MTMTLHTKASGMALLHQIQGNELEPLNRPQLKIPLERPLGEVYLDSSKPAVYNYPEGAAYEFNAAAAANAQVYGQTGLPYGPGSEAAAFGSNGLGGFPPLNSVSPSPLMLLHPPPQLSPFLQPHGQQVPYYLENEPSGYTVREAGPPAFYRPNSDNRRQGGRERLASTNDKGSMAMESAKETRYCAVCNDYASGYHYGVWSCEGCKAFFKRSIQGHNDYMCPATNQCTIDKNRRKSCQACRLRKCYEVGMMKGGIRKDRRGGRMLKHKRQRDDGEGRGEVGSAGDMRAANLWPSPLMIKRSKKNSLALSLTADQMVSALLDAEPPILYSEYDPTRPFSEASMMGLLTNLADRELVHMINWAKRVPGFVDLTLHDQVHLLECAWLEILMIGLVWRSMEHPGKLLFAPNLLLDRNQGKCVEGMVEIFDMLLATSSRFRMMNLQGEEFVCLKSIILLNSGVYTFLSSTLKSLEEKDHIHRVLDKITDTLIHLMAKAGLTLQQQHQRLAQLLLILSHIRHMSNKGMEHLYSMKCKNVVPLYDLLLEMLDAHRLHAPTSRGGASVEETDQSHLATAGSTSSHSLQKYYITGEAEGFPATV
In short: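 Agonist-mode confirmation run in the presence of 10.0nM (final) ICI-182,780 antagonist. The reporter was ERE-driven luciferase in VM7Luc4E2 cells, grown in charcoal-stripped serum. Cells were exposed to 15-concentration compound series for 22hr, then ONE-Glo luminescence was read.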

[6] = qHTS assay to identify small molecule agonists or antagonists of the thyroid stimulating hormone receptor (TSHR) signaling pathway - wild type cell line counter screen (AID 1259384; calls by dose curve; note: % is set by controls: 0 for no effect and ±100 for the full control effect)
In short: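 Counter screen in untransfected Hek293: compounds (15-point titration, triplicate) plus phosphodiesterase inhibitor Ro20-1724 added after 18 h plating; 30 min RT. Intracellular cAMP via competitive d2/cryptate immunoassay, 1 h incubation.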

[7] = molecular target: Thyrotropin receptor (Homo sapiens) (UniProt P16473); experiment: qHTS assay to identify small molecule antagonists of the thyroid stimulating hormone receptor (TSHR) signaling pathway (AID 1259385; calls by dose curve; note: % is set by controls: 0 for no effect and ±100 for the full control effect; nearly all actives have a fitted effect of over 20% in size)
Chain of Thyrotropin receptor (Homo sapiens) (P16473 whole entry, looked up): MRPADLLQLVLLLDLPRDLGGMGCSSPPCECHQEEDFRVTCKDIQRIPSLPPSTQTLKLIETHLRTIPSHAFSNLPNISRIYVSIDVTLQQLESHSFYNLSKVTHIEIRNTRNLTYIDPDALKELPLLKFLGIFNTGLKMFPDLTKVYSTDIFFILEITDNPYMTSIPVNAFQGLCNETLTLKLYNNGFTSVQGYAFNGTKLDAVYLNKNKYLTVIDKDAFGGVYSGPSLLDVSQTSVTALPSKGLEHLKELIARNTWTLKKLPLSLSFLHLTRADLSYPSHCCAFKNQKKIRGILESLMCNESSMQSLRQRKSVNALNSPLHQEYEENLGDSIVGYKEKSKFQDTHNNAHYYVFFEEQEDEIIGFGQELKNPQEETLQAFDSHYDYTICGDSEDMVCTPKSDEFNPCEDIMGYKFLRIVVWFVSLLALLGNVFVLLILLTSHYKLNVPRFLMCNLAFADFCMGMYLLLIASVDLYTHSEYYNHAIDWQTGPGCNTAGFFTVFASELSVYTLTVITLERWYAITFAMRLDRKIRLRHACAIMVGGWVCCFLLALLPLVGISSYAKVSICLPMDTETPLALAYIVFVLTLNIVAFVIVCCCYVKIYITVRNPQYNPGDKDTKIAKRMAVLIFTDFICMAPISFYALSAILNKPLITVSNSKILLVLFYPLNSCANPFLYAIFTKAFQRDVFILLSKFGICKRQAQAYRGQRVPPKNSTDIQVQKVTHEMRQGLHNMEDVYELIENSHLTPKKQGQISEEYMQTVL
In short: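 Antagonist mode: compound-treated TSHR-expressing HEK293 cells were stimulated with 1.5 ng/mL TSH (final) in presence of Ro20-1724 for 30 min at RT. HTRF cAMP detection after 1 h; each compound tested at 15 concentrations, triplicate.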

[8] = qHTS assay to identify small molecule agonists of the estrogen receptor alpha (ER-alpha) signaling pathway in the presence of an antagonist - cell viability counter screen (AID 1259386); note: nearly all actives have a fitted effect of over 30% in size; note: potency is the fitted concentration of half-maximal effect
In short: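 Compounds tested at 15 concentrations for 22 h at 37C alongside 10.0nM (final) ICI-182,780 antagonist, in VM7Luc4E2 cells grown in phenol red-free, charcoal-stripped medium. Viability read by CellTiter-Fluor fluorescence after 1 h reagent incubation.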

[9] = molecular target: Progesterone receptor (Homo sapiens) (UniProt P06401); experiment: qHTS assay to identify small molecule agonists of the progesterone receptor (PR) signaling pathway (AID 1346784; calls by dose curve; note: % is set by controls: 0 for no effect and ±100 for the full control effect; nearly all actives have a fitted effect of over 30% in size)
Chain of Progesterone receptor (Homo sapiens) (P06401 whole entry, looked up): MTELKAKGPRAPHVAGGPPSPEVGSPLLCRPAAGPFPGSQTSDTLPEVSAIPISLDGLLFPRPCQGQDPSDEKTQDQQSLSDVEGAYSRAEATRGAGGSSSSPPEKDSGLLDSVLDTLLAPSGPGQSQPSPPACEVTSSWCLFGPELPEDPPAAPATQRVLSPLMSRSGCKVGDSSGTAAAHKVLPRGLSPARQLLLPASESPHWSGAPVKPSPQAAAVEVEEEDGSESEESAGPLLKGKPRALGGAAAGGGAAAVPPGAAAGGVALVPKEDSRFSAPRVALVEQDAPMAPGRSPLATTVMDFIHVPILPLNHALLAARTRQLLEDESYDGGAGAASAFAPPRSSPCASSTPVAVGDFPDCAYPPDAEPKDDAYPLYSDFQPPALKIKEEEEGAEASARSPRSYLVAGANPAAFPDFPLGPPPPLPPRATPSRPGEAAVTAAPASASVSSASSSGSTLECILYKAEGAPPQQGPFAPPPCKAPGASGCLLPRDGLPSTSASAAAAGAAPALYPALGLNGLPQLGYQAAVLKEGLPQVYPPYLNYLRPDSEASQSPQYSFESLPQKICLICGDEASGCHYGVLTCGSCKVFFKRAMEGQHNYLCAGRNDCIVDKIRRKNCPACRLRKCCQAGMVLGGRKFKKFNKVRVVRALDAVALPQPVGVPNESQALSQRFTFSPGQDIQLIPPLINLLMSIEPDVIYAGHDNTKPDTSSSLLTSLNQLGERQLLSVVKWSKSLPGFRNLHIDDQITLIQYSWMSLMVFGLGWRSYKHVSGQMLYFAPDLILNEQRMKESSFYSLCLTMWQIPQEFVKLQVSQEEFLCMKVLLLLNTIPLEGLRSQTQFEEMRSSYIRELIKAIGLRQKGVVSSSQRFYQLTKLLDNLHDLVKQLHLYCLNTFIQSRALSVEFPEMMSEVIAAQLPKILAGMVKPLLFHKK
In short: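 PR-UAS-bla HEK 293T cells (beta-lactamase reporter under UAS) in 2% charcoal-stripped FBS, dosed with 23 nL compound after 6 hr, incubated 16hr at 37C. LiveBLAzer B/G FRET substrate added, fluorescence read after 2 hours.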

[10] = molecular target: Progesterone receptor (Homo sapiens) (UniProt P06401); experiment: qHTS assay to identify small molecule antagonists of the progesterone receptor (PR) signaling pathway (AID 1346795; active = well fitted inhibition curve with a large enough effect in the signal ratio in the repeat runs, not every such curve was filed as active; the % refers to the signal ratio; note: % is set by controls: 0 for no effect and ±100 for the full control effect)
In short: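 PR-UAS-bla HEK293T cells with beta-lactamase reporter under UAS control, in 2% charcoal-stripped FBS, treated with compounds plus 1 nM promegestone (R5020, final) for 16 hr at 37C. Read-out: FRET beta-lactamase substrate fluorescence after 2 hr at room temperature.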

[11] = qHTS assay to identify small molecule antagonists of the progesterone receptor (PR) signaling pathway - cell viability counter screen (AID 1346798); note: nearly all actives have a fitted effect of over 50% in size; note: potency is the fitted concentration of half-maximal effect
In short: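 PR-UAS-bla HEK293T cells, 3,000/well in 2% charcoal-stripped FBS medium, dosed with compounds plus R5020 agonist and incubated 16 h at 37C. Viability then measured in the same wells by CellTiter-Glo luminescence after 30 min at RT.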

[12] = qHTS assay to identify small molecule agonists of the progesterone receptor (PR) signaling pathway - cell viability counter screen (AID 1346799; calls by dose curve; note: nearly all actives have a fitted effect of over 45% in size; note: potency is the fitted concentration of half-maximal effect)
In short: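 Counter screen in the PR-UAS-bla HEK293T wells (2% charcoal-stripped FBS, 16 h compound exposure at 37 C) after the bla read. CellTiter-Glo added, 30 min at room temperature, luminescence read as cell viability.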

[13] = qHTS assay to identify small molecule antagonists of the TGF-beta/Smad signaling pathway - cell viability counter screen (AID 1346824); note: nearly all actives have a fitted effect of over 50% in size; note: potency is the fitted concentration of half-maximal effect
In short: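 Cytotoxicity counter-screen run in the same wells as the beta-lactamase Smad reporter read: CellTiter-Glo luminescence after 30 min at room temperature. HEK 293T SBE-bla cells had 5 hr compound exposure at 37 C with TGF-beta1 (0.25 ng/mL stock).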

[14] = molecular target: Thyrotropin-releasing hormone receptor (Homo sapiens) (UniProt P34981); experiment: qHTS assay to identify small molecule antagonists of the thyrotropin-releasing hormone receptor (TRHR) signaling pathway (AID 1346877; active = well fitted inhibition curve with a large enough effect in the repeat runs, not every such curve was filed as active; note: series mostly up to about 51 µM; % is set by controls: 0 for no effect and ±100 for the full control effect)
Chain of Thyrotropin-releasing hormone receptor (Homo sapiens) (P34981 whole entry, looked up): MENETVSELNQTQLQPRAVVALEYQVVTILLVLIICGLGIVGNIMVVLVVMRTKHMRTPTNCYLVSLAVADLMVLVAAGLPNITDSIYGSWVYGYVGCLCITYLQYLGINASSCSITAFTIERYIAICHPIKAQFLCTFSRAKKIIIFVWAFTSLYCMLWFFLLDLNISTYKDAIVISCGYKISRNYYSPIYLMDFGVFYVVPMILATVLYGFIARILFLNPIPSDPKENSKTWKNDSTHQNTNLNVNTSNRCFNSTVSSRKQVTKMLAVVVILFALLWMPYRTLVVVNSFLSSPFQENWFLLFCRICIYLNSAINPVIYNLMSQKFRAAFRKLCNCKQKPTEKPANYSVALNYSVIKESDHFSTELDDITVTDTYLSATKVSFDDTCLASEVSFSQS
In short: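 Antagonist mode: after a 5 min room-temperature compound exposure, cells were stimulated with 1 nM (final) TRH. Dye-loaded TRHR-HEK293 cells were used, and calcium-dependent fluorescence was followed for 3 min, with 15-point titrations run in triplicate.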

[15] = molecular target: Thyrotropin-releasing hormone receptor (Homo sapiens) (UniProt P34981); experiment: qHTS assay to identify small molecule agonists of the thyrotropin-releasing hormone receptor (TRHR) signaling pathway (AID 1346891; calls by dose curve; note: series mostly up to about 58 µM; % is set by controls: 0 for no effect and ±100 for the full control effect)
In short: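 HEK293 cells expressing TRHR plated 18 h at 37 C/5% CO2, calcium dye-loaded 2 h at 37 C, then compound added (agonist mode); kinetic calcium fluorescence read 3 min at 1 s intervals; 15 concentrations in triplicate.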

[16] = Human pregnane X receptor (PXR) small molecule agonists, qHTS cell viability counter screen (AID 1346977); note: nearly all actives have a fitted effect of over 50% in size; note: potency is the fitted concentration of half-maximal effect
In short: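 PXR-Luc HepG2 cells (2,000/well, 5% charcoal-stripped FBS) preincubated 5 hr, then exposed to compounds 24 hr at 37 C. Viability read in the same wells by CellTiter-Fluor fluorescence, reagent added at 23 hr, 1 hr incubation.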

[17] = molecular target: Estrogen receptor beta (Homo sapiens) (UniProt Q92731); experiment: qHTS assay to identify small molecule antagonists of the estrogen receptor beta (ER-beta) signaling pathway (AID 1259378; active = well fitted inhibition curve with a large enough effect in the signal ratio in the repeat runs, not every such curve was filed as active; the % refers to the signal ratio; note: potency is the fitted concentration of half-maximal effect)
Chain of Estrogen receptor beta (Homo sapiens) (Q92731 whole entry, looked up): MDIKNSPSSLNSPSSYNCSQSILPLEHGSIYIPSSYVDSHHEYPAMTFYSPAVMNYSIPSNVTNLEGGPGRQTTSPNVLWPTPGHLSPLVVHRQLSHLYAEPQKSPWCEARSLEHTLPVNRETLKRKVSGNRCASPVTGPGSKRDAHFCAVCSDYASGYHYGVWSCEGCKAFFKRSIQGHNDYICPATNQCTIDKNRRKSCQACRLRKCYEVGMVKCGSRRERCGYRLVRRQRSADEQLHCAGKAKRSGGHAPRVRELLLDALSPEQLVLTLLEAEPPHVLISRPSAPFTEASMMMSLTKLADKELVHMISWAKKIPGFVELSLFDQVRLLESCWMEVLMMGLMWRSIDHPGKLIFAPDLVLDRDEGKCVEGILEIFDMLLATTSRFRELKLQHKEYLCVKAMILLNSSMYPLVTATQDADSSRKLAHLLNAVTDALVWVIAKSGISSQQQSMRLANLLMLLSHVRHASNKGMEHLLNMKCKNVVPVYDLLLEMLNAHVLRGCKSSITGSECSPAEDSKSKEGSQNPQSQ
In short: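 Antagonist mode: compounds added to beta-lactamase reporter HEK293T ER-beta-UAS cells stimulated with E2 (1nM final), 16 hr at 37C. LiveBLAzer B/G FRET substrate, 2 hours room temperature, fluorescence read-out.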

[18] = qHTS assay to identify small molecule agonists of the TGF-beta/Smad signaling pathway (AID 1346859; active = well fitted activation curve with a large enough effect in the signal ratio in the repeat runs, not every such curve was filed as active; the % refers to the signal ratio)
In short: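 SBE-bla HEK293T cells plated overnight, then compound exposure for 5 h at 37 C. Beta-lactamase reporter read with LiveBLAzer B/G FRET substrate after 2 h at room temperature, fluorescence at 405 nm excitation, 460/530 nm emission.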

[19] = qHTS assay to identify small molecule agonists of the TGF-beta/Smad signaling pathway - cell viability counter screen (AID 1346829); note: potency is the fitted concentration of half-maximal effect; nearly all actives have a fitted effect of over 45% in size
In short: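 Same-well cytotoxicity: CellTiter-Glo added after the 2 hr room-temperature beta-lactamase substrate step, luminescence measured 30 min later; cells had 5 hr of compound at 37 C.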

COS(=O)(=O)c1ccc(C)cc1
inactive: Potency [1] | Potency [2] | Potency [3] | Potency [4] | Potency [5] | outcome [6] | Potency [7] | Potency [8] | Potency [9] | Potency [10] | Potency [11] | Potency [12] | Potency [13] | Potency [14] | Potency [15] | Potency [16]

NC(=O)c1ccc(N)nc1
inactive: Potency [17] | Potency [1] | Potency [3] | Potency [5] | Potency [8] | Potency [9] | Potency [10] | Potency [13] | Potency [14] | Potency [15] | Potency [16]
active: Potency [2] 48.6 µM | Potency [11] 17.2 µM | Potency [12] 21.7 µM

CCC(C)(C)C(=O)OC1=C(c2ccc(Cl)cc2Cl)C(=O)OC12CCCCC2
inactive: Potency [1] | Potency [2] | Potency [3] | Potency [4] | Potency [5] | outcome [6] | Potency [7] | Potency [8] | Potency [9] | Potency [10] | Potency [12] | Potency [13] | outcome [18] | Potency [14] | Potency [15] | Potency [16]

N#C/C=C/c1ccccc1
inactive: Potency [1] | Potency [2] | Potency [3] | Potency [4] | Potency [5] | Potency [8] | Potency [10] | Potency [11] | Potency [12] | Potency [13] | outcome [18] | Potency [16]

Cn1[nH]nnc1=S
inactive: Potency [17] | Potency [1] | Potency [2] | Potency [4] | Potency [5] | outcome [6] | Potency [7] | Potency [8] | Potency [9] | Potency [13] | outcome [18] | Potency [14] | Potency [15] | Potency [16]

[Cl][Sn]([c]1ccccc1)([c]1ccccc1)[c]1ccccc1
inactive: activation [3] -10.8% [at 19 µM] | activation [5] -14.6% [at 19 µM] | cAMP activity change [6] 23.5% [at 18.9 µM]
active: Potency [1] 1.16 µM | Potency [2] 0.82 µM | Potency [4] 0.82 µM | Potency [8] 11.6 µM | Potency [11] 1.3 µM | Potency [12] 1.64 µM | Potency [13] 2.61 µM | Potency [19] 2.61 µM | Potency [16] 1.03 µM

CC(C)CC(C)Nc1ccc(Nc2ccccc2)cc1 (stereo unspecified)
active: Potency [17] 30.1 µM | Potency [8] 60.1 µM | Potency [16] 53.5 µM
inactive: Potency [5] | Potency [7] | outcome [18] | Potency [14] | Potency [15]

CCCCCCCCCCCCCCCCCCn1cc[n+](C)c1
active: Potency [1] 21.6 µM | Potency [2] 30.5 µM | Potency [4] 30.5 µM | Potency [8] 60.8 µM | Potency [12] 30.5 µM | Potency [13] 21.7 µM | Potency [16] 8.58 µM
inactive: Potency [3] | Potency [5] | outcome [6] | Potency [7] | Potency [9] | Potency [14] | Potency [15]
